# Inconclusive results are not listed. Where a call stands in place of a potency, no number is given. Active and inactive are the calls of the source. Calls follow the shape of the dose curve; as a rule, active = well fitted cell-killing curve with a large enough effect; inconclusive = small, poorly fitted or top-dose-only effect; inactive = flat fitted curve, though single readings scatter.
# Experiment: Cellular viability qHTS for adrenocortical cancer (ACC) cell line NCI-H295R (AID 1963990); also: nearly all actives have a fitted effect of over 60% in size
# Conditions: CellTiter-Glo ATP luminescence, 48 h; series mostly up to 46.1 µM
# Summary of the method: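 IC50 and maximal efficacy derive from four-parameter logistic modelling of titration curves, with reads scaled between DMSO-only wells (0%) and doxorubicin hydrochloride (100% inhibition). Compounds spanned up to 46 uM over 48 h.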
row,Compound,Potency
1,COc1nccnc1NS(=O)(=O)c1ccc(N)cc1,inactive
2,COCC(=O)Nc1c(I)c(C(=O)NCC(O)CO)c(I)c(C(=O)N(C)CC(O)CO)c1I (stereo not given),inactive
3,O=C(c1ccco1)N1CCNCC1,inactive
4,O=C(O)c1ccc(OCCN2CCCCC2)cc1,inactive
5,OC[C@@H](O)[C@H](O)[C@H](O)[C@@H](O)CO,inactive
6,CC(C)(C)NC[C@H](O)COc1nsnc1N1CCOCC1,inactive
7,CC(C(=O)O)c1cccc(Oc2ccccc2)c1 (stereo not given),inactive
8,CCN(CC)CCN,inactive
9,COC(=O)c1nc(Cl)c(Cl)nc1N,0.103 µM (active)
10,CC(C)CCCC(C)N (stereo not given),inactive
11,CC(=O)NO,inactive
12,CC(=O)N1C[C@H](O)C[C@H]1C(=O)O,inactive
13,O=C(NCC(=O)N1CCCC1)Nc1ccc2cnccc2c1,inactive
14,CCOc1ccccc1C(N)=O,inactive
15,C=C(C)C(=O)OCC(O)CO (stereo not given),inactive
16,CCCCCCCCCCCCCCCC(=O)O,inactive
17,C[C@H]1O[C@H](O[C@H]2[C@H](O)[C@@H](O)[C@@H](O[C@H]3[C@H](O)[C@@H](O)[C@H](O)O[C@@H]3CO)O[C@@H]2CO)[C@H](O)[C@@H](O)[C@@H]1N[C@H]1C=C(CO)[C@@H](O)[C@H](O)[C@H]1O,inactive
18,CC(=O)N(CC(O)CO)c1c(I)c(C(=O)NCC(O)CO)c(I)c(C(=O)NCC(O)CO)c1I (stereo not given),inactive
19,CC(=O)OC(C)C[N+](C)(C)C (stereo not given),inactive
20,Nc1c2c(nc3ccccc13)CCCC2O (stereo not given),inactive

row,Compound,Potency
1,NS(=O)(=O)Cc1noc2ccccc12,inactive
2,CC(=O)c1ccc(OCC(=O)N2CCCCC2)cc1,inactive
3,CCCN(CCC)CCc1cccc2c1CC(=O)N2,inactive
4,COCCc1ccccn1,inactive
5,CCCC(=O)O[C@]1(C(=O)CO)CC[C@H]2[C@@H]3CCC4=CC(=O)CC[C@]4(C)[C@H]3[C@@H](O)C[C@@]21C,inactive
6,CCCCCCCCCCCCCCCCO,inactive
7,CN=C(N)NC(=O)Nc1c(C)cccc1C,inactive
8,CN1[C@@H]2CC[C@H]1CC(OC(=O)c1c[nH]c3ccccc13)C2 (stereo not given in full),inactive
9,CCOc1ccc(C(=O)OCCN(CC)CC)cc1,inactive
10,CCN(CC)S(=O)(=O)c1ccc(C(=O)O)cc1,inactive
11,CN(C)C1CCN(C(=O)c2ccc(NC(=O)Nc3ccc(-c4nc(N5CCOCC5)nc(N5CCOCC5)n4)cc3)cc2)CC1,2.24 µM (active)
12,O=c1[nH]cnc2nc[nH]c12,inactive
13,CC[N+](CC)(CC(=O)Nc1c(C)cccc1C)Cc1ccccc1,inactive
14,COc1cc(C=O)ccc1O,inactive
15,NC(=O)CCCCC1CCSS1 (stereo not given),inactive
16,COc1ccc(C(=O)NCc2ccc(OCCN(C)C)cc2)cc1OC,inactive
17,Clc1ccc2nsnc2c1NC1=NCCN1,inactive
18,CCCCCCCC(=O)OCC(O)CO (stereo not given),inactive
19,CCOc1ccccc1OCC1CNCCO1 (stereo not given),inactive
20,OCCc1ccccc1,inactive

# — PubChem BioAssay (NCATS)
